# Bioassay records from PubChem BioAssay.
# Cycloheximide cs = counter-screen for Shiga toxin inhibitors: cycloheximide protein synthesis inhibition; cell reporter, cycloheximide protein synthesis inhibition counterscreen; max response, %; 300,000 tested, 12% active; in the data active means max response mostly above about 13%, no sharp cut-off; inactive means mostly below about 14%; further: read at 38.3 µM for the half of the compounds with a filed dose; 0% is about no effect
# Shiga inhibitor = inhibitors of Shiga toxin in Vero cells. AID 2315. inhibition, % at 38.7 µM. Vero cells, Shiga toxin protein synthesis inhibition reporter. 290,000 tested, 9.2% active; in the data active means inhibition mostly above about 28%, no sharp cut-off; inactive means mostly below about 43%; further: 0% is about no effect
# Sm TGR inh = S. mansoni TGR enzyme inhibition; Q962Y6; purified TGR, DTNB reduction, TNB absorbance 405 nm; Potency, µM (titrated, usually from 114 µM), for inactives: at the top dose activity change, negative = inhibition, usual class: inhibitors; 360,000 tested, 3% active; AID 485364; active means well fitted inhibition curve with a large enough effect; inconclusive means small, poorly fitted or top-dose-only effect; inactive means no such curve, though single readings can be large or run the other way; further: potency means the concentration at half of the fitted maximal effect; on the % scale 0 is the no-effect control and ±100 the full control effect; nearly all actives have a fitted effect of over 60% in size
#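 First, TGR (20 nM dispensed) and NADPH were mixed with compound. Second, a 15 min room-temperature incubation followed. Third, further NADPH and then DTNB were added to start the reaction. Finally, TNB absorbance was monitored kinetically.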
# FMDV inh = foot and mouth disease virus antiviral activity; FMDV antiviral cell-based qHTS; Potency, µM (doses to about 57.9 µM), inactives show top-dose activity change, negative = inhibition, hits mostly inhibitors; 410,000 tested, 1.2% active; AID 1159524; calls by dose curve; tested in HEK293T cells; further: read-out not given here; potency means the concentration at half of the fitted maximal effect; on the % scale 0 is the no-effect control and ±100 the full control effect; nearly all actives have a fitted effect of over 45% in size
# Starred values were filed as active, the others as inactive; i = inactive; u = inconclusive; x = no result given; [ ] = remark or other dose. Only some compounds are listed: those with a hit (about 12% of all), similar ones and a draw of the others.
SMILES,Cycloheximide cs,Shiga inhibitor,Sm TGR inh,FMDV inh
OCCCNc1c2c(nc3cc(-c4ccc(Cl)cc4)nn13)CCC2,5.9*,40.4*,0.0%,1.4%
CC(C)(C)c1ccc(NC(=O)Nc2ccc3ccccc3n2)cc1,-1.6,-10.6,5.8%,28.8%
CC(=O)c1ccc(NC(=O)COC(=O)c2ccccc2Sc2ccccc2C#N)cc1,15.2*,1.6,-17.5%,-24.3%
Cc1nc(-c2cccc(Br)c2)ccc1C(=O)O,-4.2,4.4,-4.3%,19.1%
C=CCNc1oc(-c2cccs2)nc1C#N,18.8*,51.4*,-2.0%,0.0%
COC(=O)N/N=C/c1cn(CCCOc2ccccc2)c2ccccc12,39.5*,72.1*,-22.2%,u
CCOc1ccccc1NC(=O)CN1C(=O)COc2ccc(S(=O)(=O)N3CCCCC3)cc21,x,x,-1.1%,-9.1%
Cc1ccc(C(=O)CN2C(=O)C(C)Oc3ccccc32)cc1 (stereo unspecified),33.2*,38.8,x,46.6%
CC1CCN(C(=O)c2cc(-c3ccc4c(c3)OCO4)on2)CC1,27.5*,41.4*,u,0.0%
C/C(CCc1oc2ccccc2c1-c1ccc(C)o1)=N/O,15.2,-7.8,20µM*,-18.4%
O=C(Nc1cccnc1)Nc1cccc(F)c1,18.2*,20.5,-19.8%,19.9%
O=C1C2=C(Nc3ccccc3SC2c2ccccc2C(F)(F)F)c2ccccc21 (stereo unspecified),x,x,0.4%,-1.0%
COCCNC(=O)CCCn1c(SCc2ccccc2Cl)nc2c(sc3ccccc32)c1=O,x,x,23.9%,u
CCOC(=O)c1sc(NC(=O)c2ccc(C)o2)nc1C,28.2*,43.2*,7.7%[11.4 µM],0.1%
O=C(c1cc(-c2cccs2)on1)N1CCN(C(c2ccccc2)c2ccccc2)CC1,6.7,-1.6,8.3%,-21.0%
Cc1ccc(-c2c(C)cc3oc(=O)cc(-c4ccccc4)c3c2C)cc1,15.6,i,x,0.0%
CCn1cc(/C=N\NC(=O)c2c[nH]c3ccccc23)c(C)n1,42.4,73.8*,-6.4%,56.3%
CO[C@H]1[C@H](NC(=O)c2ccsc2)c2ccccc2C12CCN(Cc1cccc3ncccc13)CC2,x,x,x,-17.3%
COc1ccc(-c2csc(Nc3ccccn3)n2)cc1OC,36.5*,66.7*,9.0%,-1.9%
CCOC(=O)C1=C(O)/C(=C\c2cc(C)n(-c3ccccc3F)c2C)N=C1C,19.8,31.4,25.1µM*,-0.2%
CC1(C)CN(c2ccc(F)cc2)C1=O,-6.4,-10.1,-0.7%,-8.5%
COc1cc(CNc2ccc3[nH]c(=O)[nH]c3c2)ccc1OCc1ccc(F)cc1Cl,13.6,31.2*,u,0.8%
O=C(CSc1ccccc1)Nc1ccc(N2CCOCC2)c(F)c1,57.3*,119.8*,-0.2%,71.6%
COC(=O)c1ccc(NC(=S)NCCc2ccccc2)cc1,-0.7,-3.4,-24.9%,25.1%
Cc1ccccc1C(=O)N1CCN(c2ccc(NC(=O)c3ccc4c(c3)OCO4)cc2)CC1,1.4,-8.6,11.9%,12.6µM*
SMILES,Cycloheximide cs,Shiga inhibitor,Sm TGR inh,FMDV inh
O=P(O)(O)O[C@@H]1[C@H](O)[C@H](O)[C@@H](OP(=O)(O)O)[C@H](OP(=O)(O)O)[C@H]1O,1.3,-3.6,x,x
CN(C(=S)Nc1ccc(Oc2ccccc2)cc1)C1CCCCC1,22.0*,-2.9,-7.7%,-18.2%
O=C(COC(=O)COc1ccccc1)Nc1ccc(Br)cc1F,x,x,x,-11.7%
CCC(C)(C)n1nnnc1C(c1ccccc1)N1CCN(Cc2ccccc2)CC1 (stereo unspecified),1.4,2.1,0.0%,-10.7%
COc1ccccc1N1CCN(c2ncc3c(n2)CCN(Cc2ccc(C)s2)C3)CC1,x,x,4.3%,u
Cc1nc2ccccn2c1C(=O)N/N=C/c1ccc(CNC(=O)C(=O)Nc2ccccc2)o1,7.4,21.3,-17.8%,-10.4%
CC(C)(C)c1cnnn1-c1ccc(C=O)cc1,6.9,10.4,-4.8%,0.6%
Oc1ccc(/C=C/c2nc(-c3ccccc3O)n(-c3ccccc3)n2)cc1,0.2,-33.6,-17.0%,-0.5%
COC(=O)c1cc(C(=O)OC)cc(N2C(=O)CC(Sc3nc(C)cc(C)n3)C2=O)c1 (stereo unspecified),-4.1,-14.6,u,-8.2%
COc1ccc(OCC(=O)N/N=C/c2ccc(N(C)C)cc2)cc1,25.8*,27.6,-1.6%,19.9%
CCC1=NN2C(=N)/C(=C/c3ccc(OS(=O)(=O)c4ccccc4)c(OC)c3)C(=O)N=C2S1,-1.8,44.8,1.0%,-7.5%
CSc1ccc(C2CC(=O)Oc3c2c(=O)n(C)c2ccccc32)cc1 (stereo unspecified),x,x,5.1%,-18.3%
Cn1cccc1C(=O)N1CCC2(CC1)CCN(c1cccc(-c3ccccc3)c1)CC2,x,x,x,-26.6%
O=C(Cn1ccn(-c2ccc(F)c(F)c2)c(=O)c1=O)c1ccc(F)cc1,x,x,-3.5%,-8.6%
c1ccc(CCn2nnnc2CN2CCc3ccccc32)cc1,8.8,-5.2,12.6µM*,-10.6%
Cc1cccc(C)c1NC(=O)CCC(=O)N1Cc2ccccc2Oc2ncccc21,x,x,-1.5%,-5.2%
Cn1nc(C(C)(C)C)cc1C(=O)Sc1cccc(Br)c1,1.5,-4.3,12.6µM*,-29.6%
CN(CCC#N)C(=S)Nc1ccc(Oc2ccccc2)cc1,-2.1,-13.7,-1.0%,2.1%
CCOC(=O)c1sc(NC(=O)Nc2ccccc2)cc1C,151.5*,99.0*,2.4%,38.4%
Cc1ccc(NC(=O)N2CCC(NC(=O)C(C)(C)C)CC2)cc1,16.7*,10.5,11.7%,-17.0%
COC(=O)C1=C(C)NC(=O)/C1=C\c1cc(C)n(-c2ccccc2F)c1C,-3.2,-16.0,14.1µM*,-1.3%
CCOC(=O)c1sc(NC(=O)C2CCC2)cc1C,27.7*,115.5*,-0.8%,56.7%
CC(C)(O)C#Cc1ccc(C(=O)NCc2cccs2)s1,26.4*,32.9,0.1%,40.7%
Cc1cccn2c(=O)c(C(=O)N3CCN(c4ccc(Cl)cc4)CC3)cnc12,x,x,1.2%,-20.9%
CCOC(=O)c1sc(NC(=O)c2ccc(OC(C)=O)cc2)nc1C,20.6*,55.7*,x,37.2%
